Assay outcomes (PubChem)
HCV inh: blocks hepatitis C virus; Huh7.5.1 HCVcc-Cre infection, luciferase reporter, 44 h; Potency, µM (series often up to 41.8 µM), inactives show at the top dose activity change, negative = inhibition, hits mostly inhibitors; 340,000 tested, 3.4% active; AID 651820; active = well fitted inhibition curve with a large enough effect; inconclusive = small, poorly fitted or top-dose-only effect, or another doubt; inactive = no such curve, though single readings can be large or run the other way; note: potency is the fitted concentration of half-maximal effect; % is set by controls: 0 for no effect and ±100 for the full control effect
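Compounds are dispensed onto cells plated 4 h earlier at 1,000 per well, with HCVcc-Cre virus (about 0.5 moi) added next. Following 44 h of culture, luminescent signal is measured for 15 sec after 15 min with substrate at room temperature.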
Shiga toxin inh: inhibitors of Shiga toxin in Vero cells; Vero cells, Shiga toxin protein synthesis inhibition reporter; inhibition, % at 38.7 µM; 290,000 tested, 9.2% active; in the data active = inhibition mostly above about 28%, no sharp cut-off; inactive = mostly below about 43%; note: 0% is about no effect
Marburg entry inh: inhibitors of Marburg virus binding or cell entry | 300,000 tested, 1.8% active | Marburg virus pseudotyped entry inhibition, cell reporter | Potency, µM (highest dose often 37.8 µM), for the others: at the highest dose activity change, negative = inhibition, usual class: inhibitors; calls by dose curve; tested in HEK293 cells; note: potency is the fitted concentration of half-maximal effect; % is set by controls: 0 for no effect and ±100 for the full control effect
Cycloheximide cs: affects cycloheximide protein synthesis inhibition readout, counter-screen. cell reporter, cycloheximide protein synthesis inhibition counterscreen. max response, %. 300,000 tested, 12% active. AID 2314; in the data active = max response mostly above about 13%, no sharp cut-off; inactive = mostly below about 14%; note: read at 38.3 µM for the half of the compounds with a filed dose; 0% is about no effect
FMDV antiviral: foot and mouth disease virus antiviral activity | FMDV antiviral cell-based qHTS | 410,000 tested, 1.2% active | Potency, µM (series often up to 57.9 µM), inactives show top-dose activity change, negative = inhibition, hits mostly inhibitors | AID 1159524; calls by dose curve; tested in HEK293T cells; note: read-out not given here; potency is the fitted concentration of half-maximal effect; % is set by controls: 0 for no effect and ±100 for the full control effect; nearly all actives have a fitted effect of over 45% in size
LASV entry inh: inhibitors of Lassa virus binding or cell entry. Lassa virus pseudotype entry inhibition, cell reporter. Potency, µM (highest dose often 37.9 µM), for the others: at the highest dose activity change, negative = inhibition, hits mostly inhibitors. 300,000 tested, 1.2% active. AID 540256; calls by dose curve; tested in HEK293 cells; note: potency is the fitted concentration of half-maximal effect; % is set by controls: 0 for no effect and ±100 for the full control effect; nearly all actives have a fitted effect of over 50% in size
Numbers without * were called inactive; ? = inconclusive; · = no result shown; [ ] = dose if it differs, or a comment. In the library only some 13% were active in any assay of this set; here they are far more common.

SMILES | HCV inh | Shiga toxin inh | Marburg entry inh | Cycloheximide cs | FMDV antiviral | LASV entry inh
c1ccc(CSC2=NNC(c3ccccn3)S2)cc1 (stereo unspecified) | ? | 32 | ? | 33* | -9% | ?
Cc1c(-c2ccc(Cl)cc2)noc1C1CCN(CCc2ccccc2)CC1 | · | · | · | · | 13% | ·
Clc1ccc(CSc2ncccn2)cc1 | 11% | 43* | ? | 32* | 36% | 9%
O=C1NC(=O)C(=Cc2ccccc2OCCOc2ccc([N+](=O)[O-])cc2)C(=O)N1 | -7% | 15 | ? | 11 | 25% | ?
COc1ccc(CN2C(=NC(=O)CCC3CCCC3)SC3CS(=O)(=O)CC32)cc1 (stereo unspecified) | 18% | -6 | · | -4 | -5% | ·
C/C(=N\NC(=S)NC1CCCCC1)c1ccc(O)cc1 | ? | 23 | -15%[46.1 µM] | 8 | -9% | ·
COc1ccc(-c2ccc(C#N)c(OC(=O)c3c(Cl)cccc3Cl)n2)cc1 | 5µM* | -3 | 16% | -5 | -22% | ?
COc1ccc(CCNC(=O)c2ccc(CN3CCOCC3)cc2)cc1 | ? | 6 | ? | 4 | -14% | -2%
COc1ccc(C(=O)Nc2ccc(NC(C)=O)cc2)cc1S(=O)(=O)N1CCCC1 | -2% | · | · | · | 1% | ·
O=C(Nc1ccc2[nH]ccc2c1)c1ccc(F)cc1 | -10% | 16 | · | 13* | -56% | ·
Cc1cccc(C(=O)NCC(=O)OCc2cc(=O)n3nc(C4CC4)sc3n2)c1 | · | · | · | · | -12% | 1%[46.1 µM]
CCOc1ccccc1-c1nnc(SCC(=O)NC2CC2)n1CC | -10% | 36 | ? | -2 | 11% | -9%
COCCNC(=O)CSc1nccn1Cc1ccc2c(c1)OCO2 | 14% | -9 | -3% | 0 | -6% | -14%
Cc1cc(OCC(=O)Nc2ccc(F)c(F)c2)nc(C(C)C)n1 | 5% | -5 | 13% | -1 | · | 6%
COc1ccccc1OCCCOc1ccc(C)cc1Br | ? | 74* | 23% | 46* | 35% | 4%
O=C(O)CCCCCCCCc1cn(Cc2ccc(C(=O)c3ccccc3)cc2)nn1 | -18% | -4 | · | 2 | -15% | ·
CSc1ncccc1C(=O)NCC(c1cccs1)N1CCOCC1 (stereo unspecified) | -4% | · | 1% | · | -2% | -1%
O=C(C1=C[C@H](c2ccc(C(F)(F)F)cc2)C[C@H](OCc2ccc(CO)cc2)O1)N1CCN(Cc2ccc3c(c2)OCO3)CC1 | 10µM* | 27 | · | -1 | ? | ·
CC(=O)Nc1ccc(S(=O)(=O)Oc2cccc(N3C(=O)C4CCCCC4C3=O)c2)cc1 (stereo unspecified) | 22% | -11 | ? | 2 | 18µM* | 4%
O=C(c1ccccc1)c1ccc(Cn2cc(-c3ccccc3)nn2)cc1 | 1.4µM* | 57* | · | 24* | -6% | ·
Cc1c(C(=O)Nc2ccc(F)c(F)c2)oc2ccc(S(=O)(=O)N3CCC4(CC3)OCCO4)cc12 | · | · | · | · | -23% | 11%[46.1 µM]
O=[N+]([O-])c1nn(-c2ccc(Cl)cc2)n(O)c1=NCc1ccncc1 | ? | 36 | · | 17 | ? | ·
O=C(/C=C/c1c(F)cccc1Cl)Nc1cccnc1 | -15% | · | · | 39* | 75% | ·
O=C(Nc1ccc(Cl)cc1F)c1cccc2ccccc12 | -20% | 34* | -1%[46.1 µM] | 27* | 23% | -9%[46.1 µM]
CCOC(=O)c1ccc(NC(=O)CSc2ccc(-c3cccnc3)nn2)cc1 | ? | 54 | ? | 16* | ? | ?
SMILES | HCV inh | Shiga toxin inh | Marburg entry inh | Cycloheximide cs | FMDV antiviral | LASV entry inh
Cc1cc(C)nc(SCC(=O)Nc2ccc(S(=O)(=O)Nc3ncccn3)cc2)n1 | 16% | 75* | 12%[46.1 µM] | 35* | 9% | -2%[46.1 µM]
CC1CN(S(=O)(=O)c2ccc(C(=O)N(CCCN(C)C)c3nc4cc5c(cc4s3)OCCO5)cc2)CC(C)O1 (stereo unspecified) | -9%[8.37 µM] | · | -17% | · | 25% | ?
CC(=O)Nc1ccc(SCC(Cc2ccccc2)N2CCN(CC(C)C)CCC2=O)cc1 (stereo unspecified) | · | -8 | · | -3 | · | ·
Cc1cccc(NC(=O)c2nc(S(C)(=O)=O)ncc2Cl)c1 | · | · | · | · | 25µM* | ?
O=C(OCc1nnc(-c2ccc(Cl)cc2)o1)c1ccncc1 | 3% | 21 | 22%[46.1 µM] | 5 | 14% | 3%
Cc1ccc(OCC(=O)Nc2cccc(S(=O)(=O)N3CCCCCC3)c2)c([N+](=O)[O-])n1 | ? | 9 | · | 1 | -12% | ·
